Screening data (PubChem BioAssay)
OvCa metastasis = Primary qHTS assay for Inhibitors of ovarian cancer metastasis using an organotypic tumor microenvironment (TME) model. Potency, µM (top dose mostly 45.8 µM), for the others: top-dose activity change, negative = inhibition, most hits filed as inhibitors. SKOV3ip1-GFP adhesion/invasion on 3D omental model, fluorescence. AID 1963576, 2024. 46,000 tested, 0.1% active;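 note: plate controls were DMSO wells for no effect and tomatine positive control wells for full effect; nearly all actives have a fitted effect of over 65% in size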
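Primary human omental fibroblast/mesothelial 3D culture pre-formed 48 h. SKOV3ip1-GFP cells added with compounds (0.36-46 umol/L), incubated 2 h RT/16 h 37 C, fixed; GFP cells quantified at 488/509 nm.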
p53null 32C tox = qHTS Screen for Compounds that Selectively Target Cancer Cells with p53 Mutations: Cytotoxicity of p53 Null Cells at the Permissive Temperature; H1299-neo p53 null cells, ATP luminescence, 24 h, 32C; Potency, µM (highest dose often 46.1 µM), inactives show at the top dose activity change, negative = cytotoxicity, most hits filed as cytotoxic; 55,000 tested, 0.62% active; AID 903, 2007;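 note: 0% = DMSO only and -100% = full killing by 100 µM tamoxifen; nearly all actives have a fitted effect of over 55% in size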
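We seeded p53-null H1299-neo cells, incubated them overnight at 37C, and added compounds across a range up to 46 uM. After 24 hours at 32C, ATP reagent was applied for 20 min at room temperature and luminescence recorded.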
PMP22 txn = Cell-based coincidence reporter assay to measure PMP22 gene transcription in S16 Pmp22-F2sN cells - Primary screen | AID 1508649, 2021 | 43,000 tested, 2% active | S16 Pmp22-F2sN Schwann cells, FLuc/NLuc coincidence luminescence, 24 h | Potency, µM (highest dose often 57.5 µM), for the others: at the highest dose activity change, negative = inhibition, most hits filed as inhibitors; active = clear falling dose curves in both reporters; inconclusive = both reporters move, but less clearly or upward; inactive = either reporter flat; the % is the NLuc reporter signal
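Reporter cells (S16 Pmp22-F2sN, 500–1,000 per well) exposed to compounds for 24 h, 37C, 5% CO2; lysis with FLuc read after 10 min, then Stop&Glo and NLuc read after 10 min.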
p53null 39C kill = qHTS Screen for Compounds that Selectively Target Cancer Cells with p53 Mutations: Cytotoxicity of p53 Null Cells at the Nonpermissive Temperature. H1299 p53-null (neo) cells, 39C, ATPlite viability, 24 h. Potency, µM (top dose mostly 46.1 µM), inactives show at the top dose activity, negative = cell killing, usual class: cytotoxic. 55,000 tested, 0.97% active;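 note: 0% = DMSO only and -100% = full killing by 100 µM tamoxifen; nearly all actives have a fitted effect of over 50% in size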
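H1299 lung cancer cells, p53-null (H1299-neo) or expressing p53 A138V (H1299-p53A138V), were plated overnight at 37C, then exposed to compounds at up to 46 uM for 24 hr at 39C. Viability was read by ATP-based luminescence.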
S16 viability = Cell viability qHTS assay in S16 Pmp22-F2sN cells | S16 Pmp22-F2sN Schwann cells viability, CellTiter-Glo, 24 h | Potency, µM (top dose mostly 57.5 µM), for inactives: top-dose activity change, negative = cytotoxicity, hits mostly cytotoxic | 43,000 tested, 0.48% active | AID 1508642, 2021; note: nearly all actives have a fitted effect of over 65% in size
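S16 Pmp22-F2sN Schwann cells (500-1,000/well) in phenol-red-free DMEM with 10% FBS received 23 nL compound by pin tool for 24 h at 37 °C. Viability was then read as CellTiter-Glo luminescence after 15 min at room temperature.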
mTORC1 inh = Acumen qHTS Assay for Inhibitors of the mTORC1 Signaling Pathway in MEF (Tsc2-/-, p53-/-) Cells: Sytravon. Tsc2-/- p53-/- MEF, phospho-rpS6 immunofluorescence/PI, 24 h. Potency, µM (titrated, usually from 38.3 µM), for inactives: at the top dose activity change, negative = inhibition, usual class: inhibitors. 44,000 tested, 0.78% active;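 note: plate controls were DMSO for no effect and rapamycin for full effect; nearly all actives have a fitted effect of over 50% in size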
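Plate MEFs (Tsc2-/-, p53-/-, empty vector) in DMEM/10% FBS; after 24 h add compound, incubate 24 h at 37 degree Celsius; fix in PFA/TX-100, block, stain phospho-rpS6 and 10 uM PI; scan at 488 nm; report % positive cells.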
* hit, by the source's call; i = inactive; u = inconclusive; x = not tested or not shown; [ ] = dose if it differs, or a comment. Shown are actives, neighbours in structure and some others; about 3.1% of the full set was active somewhere. Unless noted, calls come from the whole dose curve; as a rule, active = well fitted curve in the direction sought with a large enough effect; inconclusive = small, poorly fitted or top-dose-only effect, or another doubt; inactive = no such curve, though single readings can be large; an effect the other way counts as inactive or inconclusive. Unless noted, % is set by controls: 0 for no effect and ±100 for the full control effect; potency is the fitted concentration of half-maximal effect.

SMILES | OvCa metastasis | p53null 32C tox | PMP22 txn | p53null 39C kill | S16 viability | mTORC1 inh
Cc1[nH]c(C=C2C(=O)Nc3ccc(S(=O)(=O)Cc4c(Cl)cccc4Cl)cc32)c(C)c1C(=O)N1CCC[C@H]1CN1CCCC1 | 5% | x | x | x | x | x
COc1cc(F)c(F)c(Nc2ccc(I)cc2F)c1NS(=O)(=O)C1(C[C@H](O)CO)CC1 | -7% | x | x | x | x | x
COc1cc(OC)cc(-c2ccc3ncc4ccc(=O)n(-c5ccc(N6CCNCC6)c(C(F)(F)F)c5)c4c3c2)c1 | 7% | x | x | x | x | x
CC(C)c1ccc(NS(=O)(=O)c2ccc3nc(-c4ccccc4)[nH]c3c2)cc1 | -2% | u | u | 20µM* | -26% | -1%
CCOCc1cc(CN2CCN(c3ccccc3OC)CC2)c(O)c2ncccc12 | i | 1% | u | 1.3µM* | 3.2µM* | u
CC(=O)N(Cc1cccnc1)c1nc2ccc(F)cc2s1 | 1% | -7% | -16% | -17% | -16% | 0%
CCCCN(CC)C(=O)CSc1nc2n[nH]c(C)c2c(=N)n1-c1cccc(Cl)c1 | -9% | 7% | 13µM* | 13% | u | -3%
O=C(NCCc1ccc(Cl)cc1)C(=O)NCC(c1ccco1)S(=O)(=O)c1ccc(Cl)cc1 (centres undefined) | -7% | -7% | u | 10% | u | 1.2µM*
Cc1ccc(CS(=O)(=O)c2ncc(Cl)c(C(=O)Nc3nc4ccc(C)cc4s3)n2)cc1 | 25µM* | -20% | 6.5µM* | -14% | 20µM* | 0%
CCCOCc1cc(CN2CCN(c3ccccc3OC)CC2)c(O)c2ncccc12 | i | 16µM* | 5.8µM* | 3.2µM* | 10µM* | 9.3µM*
CC(C)n1c(C=C[C@H](O)C[C@H](O)CC(=O)O)c(-c2ccc(F)cc2)c2ccccc21 | 2% | x | x | x | x | x
O=C(NCCc1ccccc1)c1ccc(Cn2c(=O)c3cccn3c3cccnc32)cc1 | 9% | -1% | -35% | -6% | 11% | 1%
O=C(CCCCCCNC(=O)c1cnc(N(c2ccccc2)c2ccccc2)nc1)NO | -13% | x | x | x | x | x
COc1ccccc1N1CCN(C(CNC(=O)C(=O)NCc2cccnc2)c2cccnc2)CC1 (centres undefined) | 23% | u | u | 20µM* | -6% | -1%
Cc1ccc(-c2cc(C(=O)N3CCN(c4ccccc4)CC3)c3ccccc3n2)cc1C | -21% | 13µM* | u | u | -18% | u
CC(C)COc1ccc(C(=O)Nc2onc3c2CCCC3)cc1 | -5% | u | 6% | 13µM* | u | -6%
Cc1cc(C)c(NS(=O)(=O)c2ccc(-c3coc(C)n3)cc2)c(C)c1 | -5% | 0% | -8% | 4% | 3% | -8%
O=C(C=Cc1c(C(=O)O)[nH]c2cc(Cl)cc(Cl)c12)Nc1ccccc1 | -17% | x | x | x | x | x
COc1ccccc1N1CCN(Cc2cc(COC(C)C)c3cccnc3c2O)CC1 | u | 16µM* | 3.5µM* | 1.6µM* | 7.1µM* | 5.8µM*
CCOc1ccc(CNS(=O)(=O)c2cc(-c3cc(C)no3)ccc2C)cc1OC | 0% | -9% | -9% | -5% | 0% | 3%
O=C(NCCc1csc(-c2ccc(F)cc2)n1)c1cccc(F)c1 | -4% | -15% | u | -14% | 25% | -1%
c1ccc2cc(OCc3nc4ccccc4[nH]3)ccc2c1 | x | 11µM* | x | 11µM* | x | x
